In PubChem BioAssay (NCI) one finds growth data, which are given here for eight compounds.

Some test systems named below: HCT-15 colon; SNB-75 CNS; SNB-19 CNS; U251 CNS; PC-3 prostate; SK-MEL-5 melanoma; UACC-62 melanoma; LOX IMVI melanoma; SK-MEL-28 melanoma; SK-MEL-2 melanoma; EKVX NSCLC; SN12C renal; UO-31 renal; TK-10 renal; ACHN renal; CAKI-1 renal; A498 renal; CCRF-CEM leukemia; MOLT-4 leukemia.
What all share (experiment): NCI-60 one-dose screen, 48 h (100 = growth as untreated, 0 = no growth, -100 = all killed)
Holding throughout (settings): 10 µM unless noted

This is part of a sample that, as a whole, favours compounds with a hit. Of some 83,000 tested, about 20% had one in any assay.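 Plates (96-well) were seeded with cells, treated with compound at one concentration, and incubated for 48 hours before percent growth was determined.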 A number with no mark means an inactive call. The source made the active and inactive calls. The calls were made as follows: active = growth percent below 10; inactive = the rest.

`Nc1ccc2c(c1)C(=O)NC2=O`: the growth with HCT-15 colon was 98.5%; in the assay with SNB-75 CNS it was 75.8%; in the assay with SNB-19 CNS, 93.5%; in the assay on U251 CNS, 96%; with PC-3 prostate it was 121%; in the assay with SK-MEL-5 melanoma it was 105%. The growth is 89.7% with UACC-62 melanoma; 97.8% in the assay with LOX IMVI melanoma; 99.8% in the assay with SK-MEL-28 melanoma; 117% in the assay with SK-MEL-2 melanoma; 112% in the assay with EKVX NSCLC; 94.9% with SN12C renal. Further, the growth in the assay on UO-31 renal is 70.8%; in the assay with TK-10 renal it was 118%; with ACHN renal it was 99.3%; with CAKI-1 renal, 99.6%; in the assay on A498 renal, 119%; with CCRF-CEM leukemia, -49.6% (active). Moreover, the growth with MOLT-4 leukemia was 105%.

With `COc1ccc(N(Cc2cc(OC)c(OC)c(OC)c2)C2OC(=O)c3ccccc32)cc1` (stereo not drawn), the growth in the assay with HCT-15 colon was 36.1%; in the assay on SNB-75 CNS, -6.32% (active); with SNB-19 CNS, 53.3%; in the assay on U251 CNS it was 19.4%; in the assay with PC-3 prostate, 25.2%; in the assay with SK-MEL-5 melanoma, 18.2%. Further, the growth is 44.2% with UACC-62 melanoma; 46.2% in the assay on LOX IMVI melanoma; 55.5% with SK-MEL-28 melanoma; 21.5% in the assay with SK-MEL-2 melanoma; 52.8% with SN12C renal; 53.5% with UO-31 renal. Further, the growth is 53.5% in the assay with TK-10 renal; 61.5% with ACHN renal; 45.7% in the assay on CAKI-1 renal; 14% with A498 renal; 9.62% (active) in the assay with CCRF-CEM leukemia; 19.2% in the assay with MOLT-4 leukemia.

In the case of `CCCCCCCCCCCCCCCCCCSC1=CC(=O)C(OC)=C(OC)C1=O`, the growth in the assay on HCT-15 colon was 98.7%; with SNB-75 CNS, 95.1%; with SNB-19 CNS, 91.9%; with U251 CNS, 76.4%; in the assay with PC-3 prostate, 52%; with SK-MEL-5 melanoma it was 86.3%. Further, the growth in the assay with UACC-62 melanoma is 77%; with LOX IMVI melanoma, 45.9%; in the assay on SK-MEL-28 melanoma, 97.3%; in the assay on SK-MEL-2 melanoma, 96.5%; with EKVX NSCLC it was 91.3%; with SN12C renal, 80.9%. The growth is 76.6% in the assay on UO-31 renal; 91.6% with TK-10 renal; 93.1% in the assay with ACHN renal; 96.3% in the assay on CAKI-1 renal; 97.1% with A498 renal; 91.9% with CCRF-CEM leukemia. In the assay on MOLT-4 leukemia, the growth was 91.9%.

For `C(=N\Nc1nnn(Cc2ccccc2)n1)/c1ccccc1`, the growth in the assay on HCT-15 colon was 23.1%; with SNB-75 CNS, 75%; in the assay on U251 CNS it was 31.7%; in the assay on PC-3 prostate, 51.9%; with SK-MEL-5 melanoma, 32%; in the assay with UACC-62 melanoma, 41.5%. In addition, the growth in the assay on LOX IMVI melanoma was 48.8%; in the assay on SK-MEL-28 melanoma it was 45.4%; in the assay with SK-MEL-2 melanoma, 34%; in the assay on EKVX NSCLC, 57.6%; with SN12C renal, 67.5%; in the assay with UO-31 renal, 61.2%. The growth with TK-10 renal was 76.6%; in the assay with ACHN renal it was 67.2%; with CAKI-1 renal, 95.2%; in the assay on A498 renal, 38.2%; with CCRF-CEM leukemia it was 35%; in the assay with MOLT-4 leukemia it was 38.2%.

Regarding `CC(=O)/C(=C/c1cccc(Cl)c1)C(=O)c1ccccc1`, the growth is 70% in the assay with HCT-15 colon; 84.7% with SNB-75 CNS; 94.3% in the assay with SNB-19 CNS; 63.1% in the assay on PC-3 prostate; 89.9% in the assay on SK-MEL-5 melanoma; 83.3% in the assay on UACC-62 melanoma. In addition, the growth in the assay on LOX IMVI melanoma was 6.93% (active); with SK-MEL-28 melanoma, 90.9%; with SK-MEL-2 melanoma, 94.9%; with EKVX NSCLC, 98.6%; with SN12C renal, 100%; with UO-31 renal, 72.1%. Also, the growth with TK-10 renal was 96.6%; in the assay on ACHN renal it was 88.6%; with CAKI-1 renal, 95.3%; with A498 renal it was 119%; with CCRF-CEM leukemia it was 40.2%.

Turning to `CCOC(=O)c1c2ncccc2n2c(=O)n(-c3ccc(Cl)cc3)nnc12`, the growth in the assay with HCT-15 colon is 96.6%; in the assay with SNB-75 CNS, 86.7%; in the assay on U251 CNS, 95.1%; with PC-3 prostate, 95.6%; with SK-MEL-5 melanoma, 85.8%; in the assay with UACC-62 melanoma it was 46.6%. Moreover, the growth in the assay with LOX IMVI melanoma was 41.1%; in the assay on SK-MEL-28 melanoma it was 115%; in the assay with SK-MEL-2 melanoma, 108%; in the assay with EKVX NSCLC, 68.7%; in the assay with SN12C renal, 103%; with UO-31 renal, 61%. Also, the growth in the assay on TK-10 renal is 154%; with ACHN renal, 77.9%; in the assay on CAKI-1 renal, 73.9%; in the assay on A498 renal, 106%; in the assay with CCRF-CEM leukemia it was 72%; in the assay on MOLT-4 leukemia it was 86.8%.

On to `CCOC(=O)c1ccc2c(c1)nc(/C=C/c1ccc(Cl)cc1)n2-c1cc(C(C)(C)C)[nH]n1`, for which the growth with HCT-15 colon was 35.6%; with SNB-75 CNS, 0.573% (active); in the assay on SNB-19 CNS, 77.6%; with U251 CNS, 50.5%; in the assay on PC-3 prostate, 62.1%; in the assay with SK-MEL-5 melanoma, 62.1%. Moreover, the growth with UACC-62 melanoma was 19.1%; in the assay with LOX IMVI melanoma it was 39.9%; in the assay on SK-MEL-28 melanoma it was 47.3%; with SK-MEL-2 melanoma, 79.6%; in the assay on SN12C renal, 74.6%; in the assay with UO-31 renal it was 46.8%. The growth in the assay on TK-10 renal was 60%; in the assay on ACHN renal, 23.8%; in the assay on CAKI-1 renal, 92.3%; in the assay on A498 renal, 58.7%; with CCRF-CEM leukemia, 13.5%; in the assay with MOLT-4 leukemia it was -2.76% (active).

Turning to `CCN(CC)c1ccc(CNc2cc(C)nc3ccc(OC)cc23)cc1`, the growth in the assay with HCT-15 colon is 79.1%; with SNB-75 CNS, 65.8%; with U251 CNS it was 25%; in the assay on PC-3 prostate, 28.5%; with SK-MEL-5 melanoma, 39%; in the assay with LOX IMVI melanoma, 24.7%. For the same compound, the growth in the assay on SK-MEL-28 melanoma is 96.6%; with SK-MEL-2 melanoma, 79.2%; with EKVX NSCLC, 25.7%; in the assay on UO-31 renal, 3.78% (active); in the assay with TK-10 renal it was 71.1%; in the assay on ACHN renal, 78.1%. Moreover, the growth in the assay with CAKI-1 renal was 21.6%; with A498 renal, 17%; in the assay on CCRF-CEM leukemia, 23.3%; in the assay with MOLT-4 leukemia it was 4.46% (active).
